The panel holds about 83,000 compounds, 20% with a hit somewhere; the sample as a whole holds those more often.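 Step 1: grow cells in 96-well plates. Step 2: add test compound at a single concentration. Step 3: incubate 48 h. Step 4: record percent growth.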 Active and inactive are the calls of the source.

In the test the test system is M14 melanoma. Nature of the test: NCI-60 one-dose screen, 48 h (100 = growth as untreated, 0 = no growth, -100 = all killed). The settings on record: 10 µM unless noted. Here is the method:
Growth inhibition of the M14 human tumor cell line is measured as a screen for anti-cancer activity. Cells are grown in 96 well plates and exposed to the test compound for 48 hours. Compounds are tested at a single concentration, which is 10^-5 M for most compounds. The reported endpoint is percent growth (GI% or GIPRCNT), where numbers from 0 - 100% represent growth inhibition, and numbers from -100% - 0 represent cell death. For example, a value of 40 represents 60% growth inhibition. A value of 0 means no net growth occurred over the course of the experiment. A value of -40 indicates 40% of cells at the beginning of the experiment died by the end of the experiment. A value of -100 means all cells are dead at the end of the experiment.
NCI-60 Human Tumor Cell Lines Screen was performed using the standard one-dose NCI protocol, which is described in more detail at https://dtp.cancer.gov/discovery_development/nci-60/default.htm.
Compounds with GIPRCNT values below 10 were considered active. Activity score was based on GIPRCNT using the following formula: […]
Score is 0 for GIPRCNT values of 100 or above, 50 for GIPRCNT values of 0, and 100 for GIPRCNT values of -100.
Consider `CC/C=C\C[C@H](O)C/C=C1/C(=O)C=C[C@@H]1C/C=C\CCCC(=O)OCCS(=O)(=O)c1ccccc1`, for which the growth is 27.5% (inactive).
As to `CCOC(=O)C1=C(C)c2ccc(OC)c(OC)c2C1`, the growth is 126% (inactive).
As for `COc1ccc(-c2nsc3c2NC(=O)CC3c2ccc3c(c2)OCCO3)cc1` (stereo not given), the growth was 19.7% (inactive).
Turning to `O=C(/C=C/c1ccccn1)c1ccc(OCc2nnc(-c3ccc(Cl)cc3)o2)cc1`, the growth is 31.1% (inactive).
`O=C(COc1cc(O)c2c(=O)cc(-c3ccccc3)oc2c1)Nc1ccccc1C(F)(F)F`: the growth was 70.6% (inactive).
In the case of `CCOC(=O)c1c2c(n3cccc(Cl)c13)C(=O)c1ncccc1C2=O`, the growth was 22.6% (inactive).
Regarding `COc1ccccc1C1=C(Br)C(=O)c2nc(C)ccc2C1=O`, the growth was 93.7% (inactive).
In the case of `CCN(CCO)CCNc1ccc(C)c2sc3cc(Cl)ccc3c(=O)c12`, the growth was -74.2% (active).
In the case of `CN1C(=O)N(C)C2C1NN=c1s/c(=C\c3ccc([N+](=O)[O-])cc3)c(=O)n12` (stereo not given), the growth was 51.2% (inactive).
`Nc1nc(N)c2c(n1)NC1(C=C(O)c3ccccc31)C1=C(N2)c2ccccc2C1=O` (stereo not given): the growth is 105% (inactive).
For the compound `COC(=O)c1cc2c(n1Cc1ccccc1)-c1oncc1CCC2`, the growth was 57.5% (inactive).
For `Nc1ccc(-c2nn3c(CCC(=O)c4nc5ncccc5[nH]4)nnc3s2)c(O)c1`, the growth is 96.5% (inactive).
With `CCOc1ccc2nc(C)cc(Nc3ccc(Br)cc3)c2c1`, the growth is 121% (inactive).
In the case of `O=C(Nc1ccc(Cl)cc1F)c1cc(Br)ccc1O`, the growth is 8.91% (active).
For the compound `c1ccc2c(c1)oc1cc3sccc3nc12`, the growth was 94.7% (inactive).
In the case of `O=C(NC1C(O)OC(CO)C(O)C1O)NS(=O)(=O)c1ccc(Cl)cc1` (stereo not given) it was 102% (inactive).
Regarding `Cc1cccc2c(=O)c3c(sc12)c(N1CCNCC1)nc1ccccc13`, the growth was 74% (inactive).
In the case of `Cc1ccc(CN2CCC(C(=O)Nc3ccc(-c4cc5ccccc5[nH]4)cc3)CC2)o1` it was 41.9% (inactive); in that of `O=C(/C=C/c1ccc(Cl)cc1)c1ccc(Nc2nc(NCCO)nc(Nc3ccc(Cl)cc3)n2)cc1`, 64.1% (inactive); in that of `COc1cc(C2C(C#N)=C(N)OC3=C2C(=O)c2ccccc2C3=O)cc(OC)c1OC` (stereo not given), 12.3% (inactive).
Under `COc1ccc(C2NCCc3c2[nH]c2ccccc32)cc1CN1CCN(c2ccc(F)cc2)CC1` (stereo not given) stands -30% (active).
As to `COc1cc(CNC(=O)c2ccsc2Nc2ccnc(C(F)(F)F)c2)ccc1O`, the growth was 100% (inactive).
Consider `NC(=O)CSc1nc(-c2ccc(F)cc2)cc(-c2ccco2)n1`, for which the growth was 98% (inactive).
Under `CC(C)[C@H](NC(=O)Cn1cc(C(=O)O)nn1)C(=O)O` stands 108% (inactive); under `COc1ccc(C2=C(c3cccc(OC)c3)C(=O)c3ccc(C)nc3C2=O)cc1`, 42% (inactive).
`CCCCc1ccc(NS(=O)(=O)c2cc3c4c(c2)CCN4C(=O)CC3)cc1`: the growth is -12.8% (active).
Turning to `O=c1oc2ccc(I)cc2c(=O)n1-c1ccc(F)cc1F`, the growth is 21% (inactive).
In the case of `COc1cc(C(=O)O/N=C(\N)Cc2cccc3ccccc23)cc(OC)c1OC` it was -72.7% (active); in that of `Nc1ccccc1-c1ccc(-c2ccc(Cl)cc2)c2c1[nH]c1ccccc12`, 49.3% (inactive).
Consider `CCOC(=O)c1c(C=O)nc2ccccc2c1/C=C/c1ccc(Cl)cc1`, for which the growth was 91.6% (inactive).
On to `COc1ccc(-c2cn[nH]c2-c2ccc(OC)c(O)c2)cc1`, for which the growth is 64.2% (inactive).
For `O=C(c1ccccc1)N(C(=S)NCCc1ccc(Cl)cc1)c1ccc(Cl)cc1`, the growth was 71.2% (inactive).
For `COC(=O)c1c2c(c(C)[n+]([O-])c1C)C(=O)C=C(NCc1ccc(F)c(F)c1)C2=O`, the growth was -88.2% (active).
On to `CCOC(=O)c1ccc(N=Cc2sc(=O)[nH]c2O)cc1`, for which the growth is 97.9% (inactive).
For the compound `O=C(Nc1ncc(Cc2cccc(C(F)(F)F)c2)s1)C1COc2ccccc2O1` (stereo not given), the growth is 88.5% (inactive).
`O=C(Nc1ccc(N2CCNCC2)cc1)c1[nH]ncc1Nc1cc(Oc2ccccc2)ncn1`: the growth is 12.9% (inactive).
As to `Cc1ccc2sc3c(NCCCNCCO)nc4ccccc4c3c(=O)c2c1`, the growth was -44.3% (active).
For `COC(=O)c1c2c(c(C)[n+]([O-])c1C)C(=O)C=C(NCc1ccccc1)C2=O`, the growth is -80.1% (active).
Under `CCOC(=O)c1cc2c(n1Cc1cc(OC)cc(OC)c1)-c1oncc1CCC2` stands 25.3% (inactive); under `Nc1ccn(C2O[C@H](CO)[C@@H](O)[C@H]2O)c(=O)n1` (stereo not given in full), 107% (inactive).

(Values after PubChem BioAssay (NCI).)
